The record followed here is the supplement of paper PMC4840960.

The test concerns E18 rat cortical neuron-glia co-culture. Description: myelination (MBP fiber length per Olig2+ nucleus), % of 1 µM DAPT response (DMSO = 0) (% of DAPT); higher = more myelination, active = 50 or more. Conditions: 5 µM; treatment time: 8 days (DIV5-DIV13). In outline: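 The myelination value was the continuous straight MBP fiber length per Olig2+ nucleus, scaled between 0.1 % DMSO (0) and a 1 µM positive control (100). It was measured in primary E18 rat cortical co-cultures treated with library compounds at 1 or 5 µM in myelination medium from DIV5 through DIV13. Cells were fixed in 4 % paraformaldehyde and stained for MBP, Olig2 and DAPI, and four 10X fields per well were imaged in duplicate wells.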
In the case of `CC12CC3CC(C)(C1)CC(N)(C3)C2` [Memantine], the myelination is -7.18 (inactive).
The result for `CNC[C@H](O)c1ccc(O)c(O)c1` [Epinephrine] reads 38.8 (inactive); that for `CC(C)[C@H]1CC[C@H](C(=O)N[C@H](Cc2ccccc2)C(=O)O)CC1` [Nateglinide], -10.9 (inactive).
With `Cc1nnc(SCC2=C(C(=O)O)N3C(=O)[C@@H](NC(=O)Cn4cnnn4)[C@H]3SC2)s1` [Cefazolin], the myelination is 6.84 (inactive).
Take `CN1CCN(c2nc3cc(C(F)(F)F)ccc3n3cccc23)CC1`: the myelination is -20.7 (inactive).
For `CC(COc1ccccc1Cc1ccccc1)N1CCCCC1` (stereo not drawn) [Benproperine], the myelination is -4.27 (inactive).
The result for `Cn1ccnc1S` [Methimazole] reads -15.9 (inactive); that for `C#C[C@]1(O)CC[C@H]2[C@@H]3CCc4cc(O)ccc4[C@H]3CC[C@@]21C` [Ethinyl Estradiol], 159.
The result for `COc1cc(CNC(=O)CCCC/C=C\C(C)C)ccc1O` [Zucapsaicin] reads 98.2 (active); that for `Nc1nc2c(ncn2COCCO)c(=O)[nH]1` [Acyclovir], 29.3 (inactive).
For the compound `CO[C@H]1/C=C/O[C@@]2(C)Oc3c(C)c(O)c4c(O)c(c(/C=N/N5CCN(C6CCCC6)CC5)c(O)c4c3C2=O)NC(=O)/C(C)=C\C=C\[C@H](C)[C@H](O)[C@@H](C)[C@@H](O)[C@@H](C)[C@H](OC(C)=O)[C@@H]1C` [Rifapentine], the myelination was 21 (inactive).
As for `Cc1cccc(C)c1OCC(C)N` (stereo not drawn) [Mexiletine], the myelination is 8.07 (inactive).
Then `CNCC[C@H](Oc1cccc2ccccc12)c1cccs1` [Duloxetine], with -33.2 (inactive).
